± gives the standard deviation of the averaged measurements. Targets with the largest changes are over-represented here; the source holds about 5,400 in all.
Compound: Nc1nc2c(ncn2[C@@H]2O[C@H](COP(=O)(O)OP(=O)(O)OP(=O)(O)O)[C@@H](O)[C@H]2O)c(=O)[nH]1 [guanosine triphosphate]
Test: NP40-soluble protein abundance relative to vehicle (solubility fold change) (ratio); higher = more soluble protein in presence of GTP
Procedure, shortened: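 In three independent experiments, Jurkat crude lysate made by Dounce homogenisation was treated for 10 min at room temperature and then 3 min at 37 °C with eight concentrations ranging from 0.1 to 10 mM. It was then solubilised with 0.8% NP40 plus benzonase for 60 min at 4 °C and ultracentrifuged. The supernatant was TMT-labelled for LC-MS/MS, and each value is the fold change against the detergent-processed vehicle for the same replicate, using vsn-normalised intensities.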

Sequence of UniProt Q9NUM4 (Q9NUM4 whole entry, one chain of several): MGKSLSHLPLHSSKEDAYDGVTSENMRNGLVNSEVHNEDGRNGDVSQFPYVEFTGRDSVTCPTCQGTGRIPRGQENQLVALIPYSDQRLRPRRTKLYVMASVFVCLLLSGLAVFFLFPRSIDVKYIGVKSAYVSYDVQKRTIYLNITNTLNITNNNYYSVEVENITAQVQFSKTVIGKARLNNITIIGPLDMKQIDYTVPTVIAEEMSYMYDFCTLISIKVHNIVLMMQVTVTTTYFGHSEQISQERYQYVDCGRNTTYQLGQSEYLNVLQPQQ
Sequence of UniProt Q03013 (Q03013 whole entry, one chain of several): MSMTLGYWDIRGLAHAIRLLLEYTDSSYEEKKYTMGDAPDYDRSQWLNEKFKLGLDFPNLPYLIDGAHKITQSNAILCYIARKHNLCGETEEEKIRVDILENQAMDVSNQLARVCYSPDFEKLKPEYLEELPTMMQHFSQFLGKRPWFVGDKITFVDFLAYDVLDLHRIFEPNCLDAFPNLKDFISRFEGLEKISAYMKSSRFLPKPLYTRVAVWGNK
Sequence of UniProt Q8NCD3 (Q8NCD3 whole entry, one chain of several): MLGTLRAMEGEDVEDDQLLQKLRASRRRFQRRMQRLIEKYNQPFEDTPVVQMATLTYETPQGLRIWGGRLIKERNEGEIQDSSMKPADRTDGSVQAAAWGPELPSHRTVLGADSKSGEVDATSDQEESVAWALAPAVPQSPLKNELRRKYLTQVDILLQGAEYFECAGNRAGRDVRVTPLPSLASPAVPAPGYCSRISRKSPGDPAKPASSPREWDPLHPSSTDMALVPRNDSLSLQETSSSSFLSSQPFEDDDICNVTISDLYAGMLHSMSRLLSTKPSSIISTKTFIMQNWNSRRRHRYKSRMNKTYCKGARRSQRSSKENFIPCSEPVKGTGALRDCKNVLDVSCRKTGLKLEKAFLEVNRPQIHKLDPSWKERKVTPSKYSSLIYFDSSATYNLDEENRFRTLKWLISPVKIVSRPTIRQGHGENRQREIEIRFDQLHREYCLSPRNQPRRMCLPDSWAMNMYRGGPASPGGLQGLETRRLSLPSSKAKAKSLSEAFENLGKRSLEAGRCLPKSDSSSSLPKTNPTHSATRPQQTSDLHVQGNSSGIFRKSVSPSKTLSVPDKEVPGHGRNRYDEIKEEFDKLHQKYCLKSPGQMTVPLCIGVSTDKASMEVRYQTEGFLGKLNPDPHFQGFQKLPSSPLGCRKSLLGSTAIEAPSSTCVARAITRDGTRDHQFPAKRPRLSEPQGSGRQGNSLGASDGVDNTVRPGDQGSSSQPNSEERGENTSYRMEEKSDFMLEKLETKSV
Sequence of UniProt Q9H4A3 (Q9H4A3 whole entry, looked up, one chain of several): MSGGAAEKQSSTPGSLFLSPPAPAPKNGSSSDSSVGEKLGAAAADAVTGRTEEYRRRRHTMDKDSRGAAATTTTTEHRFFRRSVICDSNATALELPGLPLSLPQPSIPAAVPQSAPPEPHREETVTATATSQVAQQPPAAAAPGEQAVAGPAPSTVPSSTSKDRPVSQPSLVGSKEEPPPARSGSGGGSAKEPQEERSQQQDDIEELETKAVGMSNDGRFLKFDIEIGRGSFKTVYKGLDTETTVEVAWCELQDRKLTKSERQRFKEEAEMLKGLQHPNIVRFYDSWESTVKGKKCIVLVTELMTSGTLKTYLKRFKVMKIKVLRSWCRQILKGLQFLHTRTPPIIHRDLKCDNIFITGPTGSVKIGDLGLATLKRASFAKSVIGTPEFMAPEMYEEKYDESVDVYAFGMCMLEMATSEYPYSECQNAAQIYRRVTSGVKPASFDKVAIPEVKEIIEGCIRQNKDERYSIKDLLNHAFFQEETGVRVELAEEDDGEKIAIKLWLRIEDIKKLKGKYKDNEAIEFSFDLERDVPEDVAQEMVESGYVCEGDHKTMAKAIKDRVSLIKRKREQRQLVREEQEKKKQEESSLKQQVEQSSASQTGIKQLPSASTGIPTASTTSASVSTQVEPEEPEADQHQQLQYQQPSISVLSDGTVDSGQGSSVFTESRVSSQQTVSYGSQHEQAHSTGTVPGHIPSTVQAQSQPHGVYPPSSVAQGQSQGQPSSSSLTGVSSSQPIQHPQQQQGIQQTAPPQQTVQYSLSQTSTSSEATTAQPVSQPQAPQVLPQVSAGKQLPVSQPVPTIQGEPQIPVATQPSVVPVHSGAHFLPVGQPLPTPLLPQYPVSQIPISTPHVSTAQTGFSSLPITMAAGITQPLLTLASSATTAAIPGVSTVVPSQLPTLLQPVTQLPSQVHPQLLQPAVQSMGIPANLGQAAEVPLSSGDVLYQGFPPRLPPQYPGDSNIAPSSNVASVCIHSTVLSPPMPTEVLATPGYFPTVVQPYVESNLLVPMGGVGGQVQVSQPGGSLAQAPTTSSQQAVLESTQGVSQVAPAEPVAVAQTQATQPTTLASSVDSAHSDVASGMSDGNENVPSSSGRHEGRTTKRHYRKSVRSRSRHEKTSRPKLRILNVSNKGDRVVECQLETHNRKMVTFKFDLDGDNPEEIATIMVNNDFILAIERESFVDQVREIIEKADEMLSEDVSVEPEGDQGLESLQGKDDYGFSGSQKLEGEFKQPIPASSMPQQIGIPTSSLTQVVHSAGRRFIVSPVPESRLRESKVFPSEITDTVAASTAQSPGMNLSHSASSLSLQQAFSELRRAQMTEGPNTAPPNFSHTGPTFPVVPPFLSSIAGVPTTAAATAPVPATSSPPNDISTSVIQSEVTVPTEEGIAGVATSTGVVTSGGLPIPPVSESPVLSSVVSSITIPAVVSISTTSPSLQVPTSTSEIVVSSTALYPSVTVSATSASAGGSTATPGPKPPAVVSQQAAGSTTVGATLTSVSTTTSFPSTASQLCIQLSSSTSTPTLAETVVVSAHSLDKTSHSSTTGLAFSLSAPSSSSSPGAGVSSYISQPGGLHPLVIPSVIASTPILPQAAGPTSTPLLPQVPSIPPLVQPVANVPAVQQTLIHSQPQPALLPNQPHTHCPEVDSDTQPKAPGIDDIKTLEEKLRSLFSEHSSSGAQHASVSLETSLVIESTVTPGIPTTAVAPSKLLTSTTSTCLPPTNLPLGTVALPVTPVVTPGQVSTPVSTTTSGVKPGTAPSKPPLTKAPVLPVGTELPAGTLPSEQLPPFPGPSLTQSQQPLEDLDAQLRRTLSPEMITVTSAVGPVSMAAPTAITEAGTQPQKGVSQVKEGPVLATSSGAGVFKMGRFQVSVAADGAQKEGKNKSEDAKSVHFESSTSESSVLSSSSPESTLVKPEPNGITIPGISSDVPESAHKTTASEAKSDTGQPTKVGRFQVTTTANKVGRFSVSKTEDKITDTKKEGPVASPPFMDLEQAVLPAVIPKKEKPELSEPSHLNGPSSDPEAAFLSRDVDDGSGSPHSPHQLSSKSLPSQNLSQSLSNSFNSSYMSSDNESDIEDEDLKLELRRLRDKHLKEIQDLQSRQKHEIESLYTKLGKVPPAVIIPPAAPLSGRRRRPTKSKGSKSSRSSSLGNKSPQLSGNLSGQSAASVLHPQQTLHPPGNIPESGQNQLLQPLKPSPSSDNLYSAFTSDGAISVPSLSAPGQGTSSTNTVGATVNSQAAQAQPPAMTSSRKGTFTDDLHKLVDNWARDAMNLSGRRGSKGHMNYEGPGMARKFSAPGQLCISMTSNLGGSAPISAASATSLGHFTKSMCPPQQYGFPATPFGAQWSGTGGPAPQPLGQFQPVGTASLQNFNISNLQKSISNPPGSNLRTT
Sequence of UniProt Q8TAG9 (Q8TAG9 whole entry, one chain of several): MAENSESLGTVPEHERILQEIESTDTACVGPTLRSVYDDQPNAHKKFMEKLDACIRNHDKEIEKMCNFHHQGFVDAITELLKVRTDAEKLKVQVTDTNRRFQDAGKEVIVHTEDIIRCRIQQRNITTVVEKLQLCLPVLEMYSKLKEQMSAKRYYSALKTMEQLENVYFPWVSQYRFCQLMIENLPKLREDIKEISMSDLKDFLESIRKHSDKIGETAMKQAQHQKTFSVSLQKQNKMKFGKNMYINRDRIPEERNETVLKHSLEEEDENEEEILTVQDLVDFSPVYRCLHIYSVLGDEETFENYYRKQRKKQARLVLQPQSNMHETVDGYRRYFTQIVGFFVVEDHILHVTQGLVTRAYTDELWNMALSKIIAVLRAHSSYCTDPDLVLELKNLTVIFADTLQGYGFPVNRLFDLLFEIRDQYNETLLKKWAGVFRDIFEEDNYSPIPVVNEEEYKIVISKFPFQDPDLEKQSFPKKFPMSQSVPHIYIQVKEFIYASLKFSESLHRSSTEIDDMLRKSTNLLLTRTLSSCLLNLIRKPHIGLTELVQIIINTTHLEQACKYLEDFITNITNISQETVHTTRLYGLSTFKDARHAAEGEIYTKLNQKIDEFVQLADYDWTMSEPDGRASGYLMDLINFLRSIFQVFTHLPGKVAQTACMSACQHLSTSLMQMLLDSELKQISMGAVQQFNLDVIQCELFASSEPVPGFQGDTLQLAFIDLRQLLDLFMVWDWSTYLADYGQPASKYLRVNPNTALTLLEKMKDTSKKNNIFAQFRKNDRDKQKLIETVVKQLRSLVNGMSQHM
Sequence of UniProt P17987 (P17987 whole entry, one chain of several): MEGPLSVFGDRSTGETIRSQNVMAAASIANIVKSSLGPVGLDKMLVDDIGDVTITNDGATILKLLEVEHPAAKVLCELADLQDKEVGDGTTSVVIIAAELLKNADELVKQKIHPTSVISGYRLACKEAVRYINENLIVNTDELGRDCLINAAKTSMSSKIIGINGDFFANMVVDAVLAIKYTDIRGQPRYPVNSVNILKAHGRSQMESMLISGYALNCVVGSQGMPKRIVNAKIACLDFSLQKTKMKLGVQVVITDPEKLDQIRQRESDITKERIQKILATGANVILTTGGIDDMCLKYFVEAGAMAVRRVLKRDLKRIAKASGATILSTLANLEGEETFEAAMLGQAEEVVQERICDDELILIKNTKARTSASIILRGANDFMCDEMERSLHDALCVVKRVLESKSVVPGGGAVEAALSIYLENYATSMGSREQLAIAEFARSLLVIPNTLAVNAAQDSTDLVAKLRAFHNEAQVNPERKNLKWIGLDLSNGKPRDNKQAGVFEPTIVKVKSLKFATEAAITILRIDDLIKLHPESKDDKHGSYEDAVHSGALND

Target	NP40-soluble protein abundance (concentration: 0.1mM)	NP40-soluble protein abundance (concentration: 0.5mM)	NP40-soluble protein abundance (concentration: 1mM)	NP40-soluble protein abundance (concentration: 2mM)	NP40-soluble protein abundance (concentration: 4mM)	NP40-soluble protein abundance (concentration: 6mM)	NP40-soluble protein abundance (concentration: 8mM)	NP40-soluble protein abundance (concentration: 10mM)
B1AL05|H0Y6Y8|H0YBU8|Q8N983|Q8N983-2|Q8N983-3|Q8N983-4|Q8N983-6|Q8N983-7 (UniProt Q8N983)	1.08 ± 0.21	1.07 ± 0.17	1.37 ± 0.45	1.75 ± 0.66	1.71 ± 0.69	1.57 ± 0.65	1.38 ± 0.47	1.59 ± 0.65
C9JWC4|Q8NCD3|Q8NCD3-2|Q8NCD3-3 (UniProt Q8NCD3)	1.07 ± 0.053	1.12 ± 0.041	1.15 ± 0.069	1.18 ± 0.025	1.19 ± 0.15	1.18 ± 0.067	1.2 ± 0.055	1.13 ± 0.081
E9PFN5|Q9Y2Q3 (UniProt Q9Y2Q3)	0.922 ± 0.042	0.934 ± 0.038	0.895 ± 0.036	0.906 ± 0.043	0.887 ± 0.042	0.888 ± 0.031	0.829 ± 0.082	0.86 ± 0.079
A0A0R4J2F3|Q9Y2S0|Q9Y2S0-2 (UniProt Q9Y2S0)	1.01 ± 0.075	0.925 ± 0.056	1.11 ± 0.2	1.16 ± 0.14	1.2 ± 0.17	1.17 ± 0.12	1.15 ± 0.21	1.24 ± 0.28
A0A0A0MRF6|Q99996|Q99996-2|Q99996-3|Q99996-5|Q99996-6 (UniProt Q99996)	1.03 ± 0.014	1.05 ± 0.017	1.08 ± 0.049	1.1 ± 0.056	1.15 ± 0.09	1.14 ± 0.095	1.18 ± 0.14	1.12 ± 0.13
B3KS98|O15372 (UniProt O15372)	0.992 ± 0.07	1.01 ± 0.088	1.03 ± 0.075	1.08 ± 0.15	1.27 ± 0.25	1.42 ± 0.28	1.6 ± 0.34	1.8 ± 0.36
A0A087WTT6|P62273|P62273-2 (UniProt P62273)	0.92 ± 0.14	0.977 ± 0.14	1.16 ± 0.29	1.1 ± 0.19	0.953 ± 0.29	0.957 ± 0.27	0.663 ± 0.15	0.939 ± 0.29
E7EW84|Q8TAG9 (UniProt Q8TAG9)	0.9794 ± 0.0039	0.996 ± 0.039	0.959 ± 0.064	1.08 ± 0.082	1.01 ± 0.12	0.897 ± 0.022	0.882 ± 0.025	0.966 ± 0.18
E9PF32|H0YAY3|A2RUS2|A2RUS2-2 (UniProt A2RUS2)	1.1 ± 0.17	1.13 ± 0.069	1.05 ± 0.038	1.1 ± 0.19	1.1 ± 0.12	1.1 ± 0.011	1 ± 0.14	1.01 ± 0.11
E9PCH4|Q8TEU7|Q8TEU7-4 (UniProt Q8TEU7+E9PCH4)	0.967 ± 0.021	0.9825 ± 0.0063	0.968 ± 0.023	0.96 ± 0.02	0.981 ± 0.016	0.969 ± 0.038	1.0058 ± 0.00029	0.9592 ± 0.0034
A0A0A0MR85|Q03013 (UniProt Q03013)	1.08 ± 0.068	1.07 ± 0.067	1.04 ± 0.078	1.03 ± 0.14	0.929 ± 0.058	0.985 ± 0.071	1 ± 0.11	0.989 ± 0.14
F5H136|P17987 (UniProt P17987)	0.988 ± 0.02	1.07 ± 0.086	1.08 ± 0.12	1.11 ± 0.18	1.09 ± 0.2	1.1 ± 0.21	1.06 ± 0.19	1.02 ± 0.2
F2Z3N7|C9JZ87|Q9NUM4 (UniProt Q9NUM4)	0.98 ± 0.036	0.932 ± 0.076	1.15 ± 0.077	1.06 ± 0.048	0.84 ± 0.18	0.949 ± 0.045	0.989 ± 0.051	0.969 ± 0.078
A0A087WYN9|Q7Z478 (UniProt Q7Z478)	1.34 ± 0.086	1.69 ± 0.26	1.66 ± 0.28	1.77 ± 0.29	1.8 ± 0.23	1.84 ± 0.27	1.86 ± 0.27	1.86 ± 0.19
H0YEN5|P15880 (UniProt P15880)	0.979 ± 0.063	1.01 ± 0.1	0.965 ± 0.14	0.936 ± 0.19	0.848 ± 0.21	0.836 ± 0.21	0.738 ± 0.17	0.774 ± 0.2
F8VTV8|F8VWX7|F8VYH9|P11802 (UniProt P11802)	0.977 ± 0.13	1.06 ± 0.048	0.999 ± 0.041	1.05 ± 0.071	1.06 ± 0.056	1.02 ± 0.049	0.995 ± 0.04	0.973 ± 0.015
A0A0B4J1Z1|C9JAB2|Q16629|Q16629-2|Q16629-3|Q16629-4 (UniProt Q16629)	1.089 ± 0.0095	1.36 ± 0.1	1.57 ± 0.23	1.58 ± 0.16	1.44 ± 0.33	1.55 ± 0.35	1.74 ± 0.47	1.75 ± 0.52
A0A087WUL0|Q3LXA3 (UniProt Q3LXA3)	0.988 ± 0.11	0.963 ± 0.11	0.978 ± 0.14	0.928 ± 0.12	0.948 ± 0.11	0.96 ± 0.16	0.96 ± 0.1	0.951 ± 0.097
C9JWG0|Q16851-2 (UniProt Q16851)	1.04 ± 0.03	1.04 ± 0.052	1 ± 0.046	1.01 ± 0.071	1.01 ± 0.042	1.01 ± 0.067	0.998 ± 0.057	0.983 ± 0.065
B4DJL6|Q96SY0|B4DVT3|H3BRY6|Q96SY0-3|Q96SY0-4 (UniProt Q96SY0)	1.03 ± 0.049	1.03 ± 0.035	1.03 ± 0.064	1.07 ± 0.051	1.03 ± 0.058	1.09 ± 0.025	1.07 ± 0.086	1.05 ± 0.066
E9PP50|P23528 (UniProt P23528)	0.893 ± 0.054	0.906 ± 0.066	0.894 ± 0.066	0.823 ± 0.076	0.819 ± 0.068	0.839 ± 0.078	0.84 ± 0.066	0.821 ± 0.081
E9PK67|E9PNI7|Q53GL7 (UniProt Q53GL7)	1.05 ± 0.097	1.06 ± 0.12	0.954 ± 0.041	1.01 ± 0.15	0.982 ± 0.12	0.935 ± 0.11	0.949 ± 0.019	0.949 ± 0.08
A8MQB8|G3V0J0|Q06787|Q06787-2|Q06787-3|Q06787-4|Q06787-5|Q06787-6|Q06787-7|Q06787-8|Q06787-9 (UniProt Q06787)	1.05 ± 0.041	1.15 ± 0.048	1.05 ± 0.065	1.24 ± 0.0061	1.41 ± 0.093	1.71 ± 0.037	1.8 ± 0.048	2.1 ± 0.11
B8ZZ10|Q9NQ29|Q9NQ29-2|Q9NQ29-3 (UniProt Q9NQ29)	1.26 ± 0.045	1.75 ± 0.11	1.91 ± 0.18	1.95 ± 0.12	1.98 ± 0.12	2.09 ± 0.14	2.21 ± 0.28	2.22 ± 0.28
F5GY05 (UniProt Q96EK7)	1.06 ± 0.034	1 ± 0.11	1.01 ± 0.036	1.06 ± 0.083	1 ± 0.047	0.99 ± 0.042	1.05 ± 0.083	1.05 ± 0.13
F5GWT4|Q9H4A3|Q9H4A3-2|Q9H4A3-5|Q9H4A3-6|Q9H4A3-7 (UniProt Q9H4A3)	0.963 ± 0.058	0.99 ± 0.079	1 ± 0.081	0.96 ± 0.07	0.973 ± 0.061	0.978 ± 0.066	0.999 ± 0.074	0.994 ± 0.082
G3V394|Q9Y4I1-3 (UniProt Q9Y4I1)	1.28 ± 0.16	2.15 ± 0.36	2.39 ± 0.25	2.51 ± 0.3	2.65 ± 0.31	2.59 ± 0.39	2.5 ± 0.4	2.51 ± 0.36

From the supplement of paper PMC6411743
